Measurements reported in PubChem BioAssay (Tox21).
Where “and” joins values, the source holds several entries; their conditions need not be identical. Equal entries are not always repeated. Inconclusive results are not listed. The source holds several records for some structures; these can differ, active in one and inactive in another. Calls of active or inactive are those of the source. Unless noted, the call rests on the fitted dose curve.

What was measured:
[1] = Nuclear factor erythroid 2-related factor 2/antioxidant responsive element (Nrf2/ARE) small molecule agonists: qHTS cell viability counter screen in human keratinocytes (AID 1919968; active means well fitted curve in the direction sought with a large enough effect in the repeat runs; an effect the other way counts as inactive or inconclusive; further: nearly all actives have a fitted effect of over 55% in size; further: potency means the concentration at half of the fitted maximal effect)
Procedure, shortened: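 KeratinoSens HaCaT cells, 1,500/well, preincubated 5 h, then exposed to compounds in DMSO for 23 h at 37 C/5% CO2. Viability read as CellTiter-Fluor fluorescence after 1 h, in the same wells as the ARE-luciferase read.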

[2] = Nuclear factor erythroid 2-related factor 2/antioxidant responsive element (Nrf2/ARE) small molecule agonists: luciferase reporter gene qHTS assay in human keratinocytes (AID 1919969); further: nearly all actives have a fitted effect of over 35% in size; further: potency means the concentration at half of the fitted maximal effect
[3] = target: Gonadotropin-releasing hormone receptor (Homo sapiens) (UniProt P30968); assay: Human gonadotropin-releasing hormone receptor (GnRHR) small molecule agonists, calcium flux assay in GnRHR-HEK293 cells (AID 1920063); further: nearly all actives have a fitted effect of over 35% in size
Procedure, shortened: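 HEK293 cells stably expressing human GnRHR were dye-loaded for 1 h at 37 C. Compound was added in agonist mode and fluorescence (Ex/Em 480/540) recorded kinetically for 3 min. Fifteen concentrations, triplicates.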

[4] = target: KiSS-1 receptor (Homo sapiens) (UniProt Q969F8); assay: Human kisspeptin (KISS1R) small molecule agonists, calcium flux assay in KISS1R-HEK293 cells (AID 1920064; active means well fitted curve in the direction sought with a large enough effect in the repeat runs; an effect the other way counts as inactive or inconclusive)
Procedure, shortened: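 HEK293 cells stably expressing human KISS1R were loaded with calcium dye for 1 h at 37 C, then given compound; fluorescence (Ex/Em 480/540) was read kinetically for 3 min. Fifteen concentrations, triplicate.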

[5] = G protein-coupled receptor (GPCR) small molecule agonists, calcium flux assay: HEK293 wild type cell line counter screen (AID 1920065)
Procedure, shortened: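 Wild-type HEK293 cells plated 18 h, loaded with calcium dye 1 h at 37 C, then compounds added in agonist mode (ATP as positive control). Kinetic fluorescence Ex/Em 480/540 recorded 3 min at 1 sec intervals; 15 concentrations, triplicate.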

[6] = p53 small molecule agonists, cell-based qHTS assay with human liver microsomes (AID 1963577)
Procedure, shortened: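 Fluorescence of the beta-lactamase reporter in p53RE-bla cells, detected with LiveBLAzer substrate (2 h, room temperature, dark), served as the read-out after 16 h compound exposure at 37 C with human liver microsomes and NADPH, each 0.5 mg/mL final.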

[7] = p53 small molecule agonists, cell-based qHTS assay with rat liver microsomes (AID 1963578); further: potency means the concentration at half of the fitted maximal effect
Procedure, shortened: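 Cells carrying a p53 response element–beta-lactamase reporter were plated and rested 5 h, then dosed with compound in DMSO plus rat liver microsomes and NADPH, each at 0.5 mg/mL final. After 16 h at 37 C, LiveBLAzer substrate was added for 2 h.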

[8] = p53 small molecule agonists, cell-based qHTS assay with human liver microsomes: qHTS cell viability counter screen (AID 1963579); further: nearly all actives have a fitted effect of over 45% in size
Procedure, shortened: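 Cytotoxicity counter screen: p53RE-bla, 4,000 cells/well; 5 h settle, 37 C/5% CO2; cpd + HLM 0.5 mg/mL + NADPH 0.5 mg/mL (final); 16 h, 37 C; CellTiter-Glo, 30 min RT, luminescence.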

[9] = p53 small molecule agonists, cell-based qHTS assay with rat liver microsomes: qHTS cell viability counter screen (AID 1963580); further: nearly all actives have a fitted effect of over 45% in size
Procedure, shortened: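 Viability is assessed in parallel with the p53 reporter read: HCT-116 p53RE-bla cells receive compounds plus rat microsomes and NADPH (0.5 mg/mL final apiece), incubate 16 h at 37 C, and then CellTiter-Glo luminescence is recorded.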

[10] = p53 small molecule agonists, cell-based qHTS assay: qHTS cell viability counter screen (AID 1963581); further: nearly all actives have a fitted effect of over 45% in size
Procedure, shortened: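 p53RE-bla HCT-116 cells, compounds added 5 h after plating and incubated 16 h at 37 C. Cytotoxicity measured in the same wells as intracellular ATP by CellTiter-Glo luminescence after 30 min at room temperature.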

[11] = target: 5-hydroxytryptamine receptor 2A (Homo sapiens) (UniProt P28223); assay: 5-hydroxytryptamine receptor 2A (HTR2A) small molecule antagonists, cell-based qHTS assay (AID 1963586); further: nearly all actives have a fitted effect of over 45% in size; further: potency means the concentration at half of the fitted maximal effect
Procedure, shortened: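 Antagonist-mode intracellular calcium assay: DOI (4 nM) added after 5 min compound pre-incubation at room temperature to dye-loaded HTR2A-CHO cells. Fluorescence followed for 3 min, sampled every second.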

[12] = target: 5-hydroxytryptamine receptor 2A (Homo sapiens) (UniProt P28223); assay: 5-hydroxytryptamine receptor 2A (HTR2A) small molecule agonists, cell-based qHTS assay (AID 1963587); further: nearly all actives have a fitted effect of over 30% in size
Procedure, shortened: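 CHO cells stably expressing human HTR2A, plated 18 h, loaded with calcium dye 1 h at 37 C. Agonist mode: compounds added and intracellular calcium fluorescence recorded kinetically for 2 min at 1 sec intervals.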

[13] = target: Muscarinic acetylcholine receptor M1 (Homo sapiens) (UniProt P11229); assay: Cholinergic receptor muscarinic 1 (CHRM1) small molecule antagonists, cell-based qHTS assay (AID 1963588); further: nearly all actives have a fitted effect of over 40% in size; further: potency means the concentration at half of the fitted maximal effect
Procedure, shortened: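 CHRM1-CHO calcium-flux assay, antagonist mode. Cells were seeded 18 h, dye-loaded 1 h at 37 C and given compound for 5 min at RT, then acetylcholine was added at 50nM. FDSS fluorescence was read 3 min; 15 concentrations, three runs.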

[14] = target: Muscarinic acetylcholine receptor M1 (Homo sapiens) (UniProt P11229); assay: Cholinergic receptor muscarinic 1 (CHRM1) small molecule agonists, cell-based qHTS assay (AID 1963589); further: nearly all actives have a fitted effect of over 35% in size; further: potency means the concentration at half of the fitted maximal effect
Procedure, shortened: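 CHO cells stably expressing human CHRM1 were loaded with calcium dye for 1 h at 37 C, then compound was added in agonist mode. Intracellular calcium fluorescence was followed kinetically at 1 s intervals. Fifteen concentrations were tested in three independent runs.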

[15] = cAMP Responsive Elements (CRE) small molecule agonists, cell-based qHTS assay (AID 1963590)
Procedure, shortened: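 CRE-bla HEK 293T cells, 2,000/well in DMEM with 10% dialyzed FBS and 25 mM HEPES, pre-incubated 18 h at 37 C, then exposed to compound 3 h at 37 C. Beta-lactamase reporter read with LiveBLAzer B/G FRET substrate after 2 h at room temperature.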

[16] = cAMP Responsive Elements (CRE) small molecule antagonists, cell-based qHTS assay (AID 1963591; active means well fitted inhibition curve with a large enough effect in the signal ratio in the repeat runs, not every such curve was filed as active; the % refers to the signal ratio)
Procedure, shortened: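 CRE-bla HEK293T cells plated 18 h, then given compound plus NKH477 at 0.25 uM final for 3 h at 37C. Beta-lactamase reporter read with LiveBLAzer B/G FRET substrate after 2 h at room temperature.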

[17] = target: Beta-2 adrenergic receptor (Homo sapiens) (UniProt P07550); assay: Adrenergic beta2 receptor (ADRB2) small molecule antagonists, cell-based qHTS assay (AID 1963592); further: series mostly up to about 92 µM; nearly all actives have a fitted effect of over 50% in size
Procedure, shortened: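 Cells (CHO, stable ADRB2 overexpression) incubated 18-20hr at 37C; compounds added from DMSO; agonist mix (1nM isoproterenol, 100uM IBMX, 25uM Ro-20-1724) added; 0.5hr RT; d2-cAMP and anti-cAMP-cryptate added; 1hr RT; 665/615 nm read.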

[18] = target: D(2) dopamine receptor (Homo sapiens) (UniProt P14416); assay: Dopamine D2 receptor (DRD2) small molecule agonists, cell-based qHTS assay (AID 1963594); further: nearly all actives have a fitted effect of over 35% in size
Procedure, shortened: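 HEK293 cells stably expressing human DRD2, pre-treated with PDE inhibitor Ro20-1724 (0.1 mM final) and compound 10 min at room temperature, then stimulated with NKH477 (200nM […]) for 30 min. cAMP read by HTRF (665/620 nm).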

[19] = target: D(2) dopamine receptor (Homo sapiens) (UniProt P14416); assay: Dopamine D2 receptor (DRD2) small molecule antagonists, cell-based qHTS assay (AID 1963595; active means well fitted inhibition curve with a large enough effect in the signal ratio in the repeat runs, with a control signal flat; the % refers to the signal ratio)
Procedure, shortened: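 HTRF cAMP read-out at 665 and 620 nm emission (340 nm excitation). Antagonist mode: compounds were tested against 12 nM quinpirole in DRD2-HEK293 cells, with 200 nM NKH477 raising cAMP and 0.1 mM Ro20-1724 blocking its breakdown.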

[20] = p53 small molecule agonists, cell-based qHTS assay (AID 1963582; active means well fitted activation curve with a large enough effect in the signal ratio in the repeat runs, not every such curve was filed as active; the % refers to the signal ratio)
Procedure, shortened: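 p53RE-bla reporter cells, compounds added in DMSO after 5 h plating, incubated 16 h at 37 C. Beta-lactamase read via 2 h room-temperature LiveBLAzer B/G FRET substrate, fluorescence intensity.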

Measured: Potency

Chain of Muscarinic acetylcholine receptor M1 (Homo sapiens) (P11229 whole entry, looked up): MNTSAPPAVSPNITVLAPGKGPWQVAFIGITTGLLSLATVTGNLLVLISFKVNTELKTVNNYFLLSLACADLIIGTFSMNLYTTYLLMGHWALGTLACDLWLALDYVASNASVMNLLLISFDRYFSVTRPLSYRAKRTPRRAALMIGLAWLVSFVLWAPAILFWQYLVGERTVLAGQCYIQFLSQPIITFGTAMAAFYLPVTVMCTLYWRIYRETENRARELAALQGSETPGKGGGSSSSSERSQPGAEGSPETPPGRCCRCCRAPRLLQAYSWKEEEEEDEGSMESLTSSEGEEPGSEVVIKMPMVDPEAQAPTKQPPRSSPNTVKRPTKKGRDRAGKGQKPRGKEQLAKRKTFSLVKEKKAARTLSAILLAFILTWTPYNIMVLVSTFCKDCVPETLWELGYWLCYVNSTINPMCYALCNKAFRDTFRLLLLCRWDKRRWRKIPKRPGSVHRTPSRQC
Chain of 5-hydroxytryptamine receptor 2A (Homo sapiens) (P28223 whole entry, looked up): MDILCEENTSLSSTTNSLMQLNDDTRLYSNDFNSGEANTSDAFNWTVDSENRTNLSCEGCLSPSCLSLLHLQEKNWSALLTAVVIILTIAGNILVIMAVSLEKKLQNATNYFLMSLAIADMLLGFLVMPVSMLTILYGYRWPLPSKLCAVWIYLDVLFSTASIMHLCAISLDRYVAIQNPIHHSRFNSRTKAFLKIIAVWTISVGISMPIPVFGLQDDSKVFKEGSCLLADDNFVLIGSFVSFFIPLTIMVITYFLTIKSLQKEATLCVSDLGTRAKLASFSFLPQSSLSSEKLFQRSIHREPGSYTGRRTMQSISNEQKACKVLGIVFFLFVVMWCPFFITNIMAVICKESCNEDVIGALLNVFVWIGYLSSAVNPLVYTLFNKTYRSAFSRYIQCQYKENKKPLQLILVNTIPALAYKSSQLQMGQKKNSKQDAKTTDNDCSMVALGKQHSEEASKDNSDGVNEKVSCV
Chain of D(2) dopamine receptor (Homo sapiens) (P14416 whole entry, looked up): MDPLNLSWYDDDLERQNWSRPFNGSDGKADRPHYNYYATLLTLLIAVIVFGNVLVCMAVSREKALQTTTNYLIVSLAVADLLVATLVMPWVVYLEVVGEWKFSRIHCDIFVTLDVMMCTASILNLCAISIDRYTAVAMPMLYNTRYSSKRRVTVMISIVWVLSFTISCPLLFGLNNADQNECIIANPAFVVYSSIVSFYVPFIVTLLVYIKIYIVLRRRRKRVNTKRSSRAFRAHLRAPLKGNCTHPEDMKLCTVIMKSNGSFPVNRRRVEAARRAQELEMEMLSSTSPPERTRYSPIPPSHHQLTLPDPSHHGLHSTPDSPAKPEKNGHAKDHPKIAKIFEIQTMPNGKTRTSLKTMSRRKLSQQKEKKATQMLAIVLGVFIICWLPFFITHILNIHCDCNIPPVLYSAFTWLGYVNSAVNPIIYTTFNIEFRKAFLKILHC
Chain of KiSS-1 receptor (Homo sapiens) (Q969F8 whole entry, looked up): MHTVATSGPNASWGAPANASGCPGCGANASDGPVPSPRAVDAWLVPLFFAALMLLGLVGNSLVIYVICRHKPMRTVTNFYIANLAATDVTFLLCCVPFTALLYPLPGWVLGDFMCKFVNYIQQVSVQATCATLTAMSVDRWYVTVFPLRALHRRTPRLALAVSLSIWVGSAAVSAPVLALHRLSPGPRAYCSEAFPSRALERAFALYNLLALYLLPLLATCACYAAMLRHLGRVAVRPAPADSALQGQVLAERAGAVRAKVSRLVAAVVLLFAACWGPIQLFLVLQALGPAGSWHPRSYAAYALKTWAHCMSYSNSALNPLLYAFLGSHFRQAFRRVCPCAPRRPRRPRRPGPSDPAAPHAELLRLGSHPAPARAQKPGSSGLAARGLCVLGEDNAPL
Chain of Beta-2 adrenergic receptor (Homo sapiens) (P07550 whole entry, looked up): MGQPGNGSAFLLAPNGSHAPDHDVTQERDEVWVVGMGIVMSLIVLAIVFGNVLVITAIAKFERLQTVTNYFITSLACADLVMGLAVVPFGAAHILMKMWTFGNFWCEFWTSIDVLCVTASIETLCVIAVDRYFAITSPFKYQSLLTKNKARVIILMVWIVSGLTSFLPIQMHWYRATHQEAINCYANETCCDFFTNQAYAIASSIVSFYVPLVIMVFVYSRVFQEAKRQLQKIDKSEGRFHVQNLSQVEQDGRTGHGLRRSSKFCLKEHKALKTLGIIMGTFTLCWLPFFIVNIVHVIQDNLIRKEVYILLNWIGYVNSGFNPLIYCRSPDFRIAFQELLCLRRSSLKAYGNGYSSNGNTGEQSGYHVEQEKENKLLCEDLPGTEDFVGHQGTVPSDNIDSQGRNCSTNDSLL
Chain of Gonadotropin-releasing hormone receptor (Homo sapiens) (P30968 whole entry, looked up): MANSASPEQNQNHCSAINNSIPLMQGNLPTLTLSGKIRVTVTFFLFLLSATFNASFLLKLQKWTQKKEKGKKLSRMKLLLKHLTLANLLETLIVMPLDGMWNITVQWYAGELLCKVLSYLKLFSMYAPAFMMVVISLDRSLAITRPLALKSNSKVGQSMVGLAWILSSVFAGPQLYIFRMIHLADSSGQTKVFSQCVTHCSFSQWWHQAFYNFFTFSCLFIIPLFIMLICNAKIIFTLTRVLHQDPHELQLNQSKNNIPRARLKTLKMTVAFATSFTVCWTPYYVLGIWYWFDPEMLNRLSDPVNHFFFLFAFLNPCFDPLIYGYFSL

N#CC(Cl)(Cl)Cl
inactive: [1] | [2] | [3] | [4] | [5] | [6] | [7] | [8] | [9] | [10] | [11] | [12] | [13] | [14] | [15] | [16] | [17] | [18] | [19]

CC(C)(C)OOC(=O)c1ccccc1
13.3 µM (active) and inactive: [13]
inactive: [1] | [2] | [3] | [4] | [5] | [6] | [7] | [8] | [9] | [10] | [12] | [14] | [15] | [16] | [17] | [18] | [19]

OCc1ccco1
inactive: [1] | [2] | [3] | [4] | [5] | [6] | [7] | [8] | [9] | [10] | [11] | [12] | [13] | [14] | [15] | [16] | [17] | [18] | [19]

Nc1ccc([N+](=O)[O-])cc1N
inactive: [3] | [4] | [5] | [6] | [7] | [8] | [9] | [10] | [11] | [12] | [13] | [14] | [15]
active: [1] 13.7 µM | [2] 34.4 µM

CCOC(=O)C1OC1(C)c1ccccc1 (stereo not drawn)
inactive: [1] | [2] | [3] | [4] | [5] | [6] | [7] | [8] | [9] | [10] | [11] | [12] | [13] | [14] | [15] | [16] | [17] | [18] | [19]

Cc1cc(Cl)ccc1OCCCC(=O)O
inactive: [1] | [2] | [3] | [4] | [5] | [6] | [7] | [8] | [9] | [10] | [11] | [12] | [13] | [14] | [17] | [18] | [19]

CCCCCON=O
inactive: [1] | [2] | [3] | [4] | [5] | [6] | [7] | [8] | [9] | [10] | [11] | [12] | [13] | [14] | [15] | [16] | [17] | [18] | [19]

CCCCCCCCCCCOC(=O)c1ccccc1C(=O)OCCCCCCCCCCC
inactive: [1] | [2] | [3] | [4] | [5] | [6] | [7] | [8] | [9] | [10] | [11] | [12] | [13] | [14] | [15] | [16] | [17] | [18] | [19]

CCN(CC)N=O
inactive: [1] | [2] | [3] | [4] | [5] | [6] | [7] | [8] | [9] | [10] | [20] | [16] | [17] | [18] | [19]

C[N+](C)(C)C
active: [14] 22.1 µM
inactive: [1] | [2] | [3] | [4] | [5] | [6] | [7] | [8] | [9] | [10] | [11] | [12] | [13] | [15] | [16] | [17] | [18]

Clc1ccc(C(c2ccccc2Cl)C(Cl)(Cl)Cl)cc1 (stereo not drawn)
active: [1] 43.5 µM
inactive: [2] | [3] | [4] | [5] | [6] | [7] | [8] | [9] | [10] | [11] | [12] | [13] | [14] | [16] | [17] | [18] | [19]

O=S(=O)(c1ccc(Cl)cc1)c1cc(Cl)c(Cl)cc1Cl
active: [2] 48.5 µM
inactive: [1] | [3] | [4] | [5] | [6] | [7] | [8] | [9] | [10] | [11] | [12] | [13] | [14] | [15] | [17] | [18] | [19]

CCSC(=O)N1CCCCCC1
37.5 µM (active) and inactive: [2]
active: [7] 4.99 µM and 2.57 µM
inactive: [1] | [3] | [4] | [5] | [6] | [8] | [9] | [10] | [11] | [12] | [13] | [14] | [15] | [16] | [17] | [18] | [19]

C=CC1CC=CCC1 (stereo not drawn)
inactive: [1] | [2] | [3] | [4] | [5] | [6] | [7] | [8] | [9] | [10] | [11] | [12] | [13] | [14] | [15] | [16] | [18] | [19]

Nc1ccc(-c2ccc(N)c(Cl)c2)cc1Cl
active: [11] 21.2 µM and 17.5 µM and 29.8 µM
inactive: [1] | [2] | [3] | [4] | [5] | [6] | [7] | [8] | [9] | [10] | [13] | [14] | [15] | [16] | [17] | [19]
